Tests used:
Test in all cases: PBM binding z-score (relative to random genomic background probes); higher = stronger binding; sequences stand for … in GC…GCGATTGACAGCGTAGAATGAAGG
[1] = test system: FXR:RXRa (NR concentration 270 nM, RXRa partner concentration 90 nM)
Summary of the method: (§1)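 Binding buffer was PBS pH 7.4 with 2% milk, 0.02% Triton X-100, 1 mM DTT, 0.2 mg/mL BSA and 0.4 mg/ml salmon testes DNA. In it, ligand-free nuclear receptor dimers were incubated 1 h on custom Agilent 4×180K protein-binding microarrays carrying double-stranded probes. Antibodies against each partner (one per run) detected binding, and z-scores were calculated against random background probes after regression normalization of scanned fluorescence.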

[2] = test system: LXRa:RXRa (NR concentration 270 nM, RXRa partner concentration 90 nM)
Summary of the method: as §1

[3] = test system: LXRa homodimer (NR concentration 270 nM)
Summary of the method: as §1

[4] = test system: LXRb:RXRa (NR concentration 270 nM, RXRa partner concentration 90 nM)
Summary of the method: as §1

[5] = test system: LXRb homodimer (NR concentration 270 nM)
Summary of the method: as §1

[6] = test system: PPARa:RXRa (NR concentration 270 nM, RXRa partner concentration 90 nM)
Summary of the method: as §1

[7] = test system: PPARg:RXRa (NR concentration 180 nM, RXRa partner concentration 90 nM)
Summary of the method: as §1

[8] = test system: PPARg:RXRa 270nM:90nM, anti-RXR (NR concentration 270 nM, RXRa partner concentration 90 nM)
Summary of the method: as §1

[9] = test system: PPARg:RXRa 30nM:10nM, anti-RXR (NR concentration 30 nM, RXRa partner concentration 10 nM)
Summary of the method: as §1

[10] = test system: PPARg:RXRa 90nM:30nM, anti-RXR (NR concentration 90 nM, RXRa partner concentration 30 nM)
Summary of the method: as §1

[11] = test system: PPARg:RXRa DBDmut IVT, anti-RXR (DBD mutation: RXRa K156A/R161A, NR concentration 270 nM, RXRa partner concentration 90 nM)
Summary of the method: as §1

[12] = test system: PPARg:RXRa IVT, anti-PPARg (NR concentration 270 nM, RXRa partner concentration 90 nM)
Summary of the method: as §1

[13] = test system: PPARg DBDmut:RXRa IVT, anti-PPARg (DBD mutation: PPARg1 K132A/R137A, NR concentration 270 nM, RXRa partner concentration 90 nM)
Summary of the method: as §1

[14] = test system: PPARg DBDmut IVT, anti-PPARg (DBD mutation: PPARg1 K132A/R137A, NR concentration 270 nM)
Summary of the method: as §1

[15] = test system: PPARg homodimer (NR concentration 180 nM)
Summary of the method: as §1

[16] = test system: PXR:RXRa (NR concentration 270 nM, RXRa partner concentration 90 nM)
Summary of the method: as §1

[17] = test system: PXR homodimer (NR concentration 270 nM)
Summary of the method: as §1

[18] = test system: RARa:RXR (NR concentration 270 nM, RXRa partner concentration 90 nM)
Summary of the method: as §1

[19] = test system: RARa homodimer (NR concentration 270 nM)
Summary of the method: as §1

[20] = test system: RARb:RXRa (NR concentration 270 nM, RXRa partner concentration 90 nM)
Summary of the method: as §1

Sequence	PBM binding z-score [1]	PBM binding z-score [2]	PBM binding z-score [3]	PBM binding z-score [4]	PBM binding z-score [5]	PBM binding z-score [6]	PBM binding z-score [7]	PBM binding z-score [8]	PBM binding z-score [9]	PBM binding z-score [10]	PBM binding z-score [11]	PBM binding z-score [12]	PBM binding z-score [13]	PBM binding z-score [14]	PBM binding z-score [15]	PBM binding z-score [16]	PBM binding z-score [17]	PBM binding z-score [18]	PBM binding z-score [19]	PBM binding z-score [20]
TCTATTAGTTCAAGGGCAACCGACGAGTCCGTTT	1.82	1.97	1.24	1.45	0.602	2.23	0.394	2.66	3.94	3.37	2.36	1.14	0.61	1.22	1.87	2.28	2.5	1.55	1.41	3.08
TCTTGTAGATCAAAGGTTAAGAAGGCCGAAGCCT	1.58	2.1	-0.0136	1.83	-0.281	4.6	8.22	8.32	9.13	9.04	2.13	4.06	0.462	0.582	0.29	2.19	0.104	3.33	-0.0225	1.98
TGTCAAAGTTCATAGGTAACGTAAGTATCCACAC	6.65	5.95	4.17	4.02	1.38	5.13	7.92	7.41	4.42	6.63	0.217	4.39	1.15	2.16	1.89	5.05	3.32	4.15	0.391	4.9
TCTGCTAGGTCAACAATGGTCAGCTAATCTGCTA	3.1	3.67	-0.0289	2.16	0.366	3.29	2.13	3	2.07	2.54	4.05	4.05	0.64	0.264	1.23	1.94	-0.276	2.29	-0.189	4.11
GCTTGTAGAGCAAGGTTAAGAAAGACTAAGCTAA	-0.0313	0.442	-0.567	0.174	-1.28	1.5	1.41	2.77	0.817	2.03	2.64	1.72	-0.693	-0.41	-0.216	0.206	-0.546	0.613	-0.213	0.514
AAAACGAGGGCACGCTGAGTTGATAGCAGAGTAG	0.97	0.877	-0.416	0.344	-0.954	2.42	2.99	2.58	0.579	1.87	5.62	5.01	-0.17	0.145	0.283	1.5	0.139	0.828	-0.23	2.65
CCGACTGGGGCAAAGTTACCATAACGCACAGCCA	-0.19	-0.516	-0.498	-0.362	-0.945	1.6	4.27	5	3.18	4.86	3.71	3.42	-0.241	-0.589	0.229	-0.542	-0.263	-0.168	-0.168	0.462
CCAGACAGGTGAGAAGGTCACTCAGCCTCGATTA	2.4	2.53	0.729	2.7	-0.075	3.65	2.01	3.07	0.629	1.98	1.76	2.14	-0.281	-1.25	3.61	3.25	1.11	4.09	2.83	3.58
TGAATGAGGTTAAAGATCAGTGAACGTGGCGTCG	3.15	2.41	-0.442	1.55	-0.0397	4.69	5.57	6.1	4.77	6.78	2.37	3.44	0.722	0.242	1.24	2.01	0.152	3.08	-0.0565	2.09
CCTACTGGGCCACGAAAGGTCATTGCTTCAGTGA	3.92	5.22	5.24	4.45	0.134	4.62	4.49	4.91	2.15	4.17	5.37	5.7	1.88	1.06	3.27	5.56	2.05	5.35	1.56	3.94
CCTGCTAGGTCATCGTCAGCTAATCTACAGTATG	3.85	2.89	0.112	1.87	-0.413	3.5	2.06	2.75	0.439	1.47	4.49	3.59	-0.277	-0.677	0.929	1.45	-0.29	2.39	-0.471	4.03
ATCCCAAGGTGATCGTGAGGTCGTTGATACTAAC	1.33	1.13	0.822	1.02	-0.338	1.16	0.11	0.0594	-0.299	-0.346	0.258	0.592	0.328	-0.0144	1.01	2.89	1.37	1.81	0.229	1.31
CGAACGAGGGCAAGAGTTGATAGCAAATGCCGAT	0.442	0.206	-0.493	0.236	-0.921	1.52	2.3	2.48	0.687	1.92	3.38	2.22	0.196	-0.307	0.163	0.404	-0.197	0.316	-0.216	2.38
GCGACTGGGGCAATGCAGGTTACCATAAGGTTGG	0.0254	0.655	-0.566	0.504	-0.824	1.78	1.65	1.26	-0.113	0.69	4.37	4.53	-0.0887	-0.128	0.0203	0.548	-0.5	0.919	-0.465	0.959
